In the library only some 5.9% were active in any assay of this set; here they are far more common.
GLP1R cytotox: cytotoxicity counter-screen for GLP-1 receptor inverse agonists. HEK293 cAMP-luciferase reporter cells, luminescence, 24 h. Potency, µM (series often up to 38.3 µM), for inactives: at the highest dose activity change, negative = inhibition, usual class: inhibitors. hit rate 0.13% among 410,000;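 also: loss of luciferase light is scored as toxicity; % is scaled to controls: 0 for no effect and ±100 for the full control effect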
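A 23 nL compound transfer followed 12 hours of cell culture at 37 deg C; exposure then lasted 24 hr. Luciferase assay detection reagent was dispensed and plates read for luminescence after a 12 min room-temperature wait.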
GLP-1R agonist: GLP-1 receptor (human) agonism. P43220. HEK293 GLP-1R CRE-luciferase, luminescence, 4-6 h; cells express a hypersensitive GLP-1R form. Potency, µM (series often up to 45.6 µM), inactives show top-dose activation, hits mostly activators. hit rate 0.007% among 380,000; also: % of control where 0% means no effect
GLP-1R inv ag: acts as inverse agonist at human GLP-1 receptor | hit rate 1.6% among 410,000 | P43220 | HEK293 GLP-1R CRE-luciferase, luminescence, 24 h; GLP-1R form is constitutively active | Potency, µM (doses to about 38.3 µM), inactives show at the top dose activity change, negative = inhibition, actives largely listed as inhibitors; also: % is scaled to controls: 0 for no effect and ±100 for the full control effect; nearly all actives have a fitted effect of over 55% in size
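Inverse agonists were sought by their lowering of basal cAMP reporter luciferase output in HEK293 cells stably carrying constitutively active human GLP-1R, after 24 h compound treatment.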
Gal4-VP16 FLuc: inhibits Gal4-VP16 luciferase reporter, ROR gamma counter-screen; Drosophila S2 Gal4-VP16 UAS-luciferase, luminescence, 20 h; Potency, µM (titrated, usually from 53.6 µM), for the others: at the highest dose activity, negative = inhibition, actives largely listed as inhibitors; hit rate 3.5% among 310,000;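 also: Gal4-VP16 expression switched on by copper sulfate through the metallothionein promoter; % is scaled to controls: 0 for no effect and ±100 for the full control effect; nearly all actives have a fitted effect of over 50% in size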
RORg inh: blocks mouse ROR gamma transcriptional activity; Potency, µM (doses to about 53.6 µM), without a hit: at the highest dose activity change, negative = inhibition, most hits filed as inhibitors; hit rate 5.4% among 310,000; Drosophila S2 Gal4-RORgamma UAS-luciferase reporter, 20 h; AID 2551; also: % is scaled to controls: 0 for no effect and ±100 for the full control effect; nearly all actives have a fitted effect of over 60% in size
Target sequence (P51450 whole entry, looked up, the tested form may be a part): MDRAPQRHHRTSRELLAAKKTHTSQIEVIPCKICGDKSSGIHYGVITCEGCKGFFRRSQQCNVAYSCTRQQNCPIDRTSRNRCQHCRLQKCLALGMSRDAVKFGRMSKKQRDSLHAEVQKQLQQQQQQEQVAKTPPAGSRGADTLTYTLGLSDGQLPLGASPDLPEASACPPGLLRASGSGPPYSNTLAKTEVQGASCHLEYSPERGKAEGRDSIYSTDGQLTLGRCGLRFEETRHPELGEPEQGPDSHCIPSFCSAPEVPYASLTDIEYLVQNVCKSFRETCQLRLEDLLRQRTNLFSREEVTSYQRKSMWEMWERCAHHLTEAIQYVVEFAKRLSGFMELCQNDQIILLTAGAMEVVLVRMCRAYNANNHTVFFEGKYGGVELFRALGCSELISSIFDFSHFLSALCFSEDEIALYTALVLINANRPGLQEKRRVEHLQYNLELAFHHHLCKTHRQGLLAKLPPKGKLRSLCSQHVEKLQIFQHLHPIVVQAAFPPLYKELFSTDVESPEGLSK
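Stably transfected Drosophila Schneider cells are the test system, with ROR gamma fused to Gal4 and luciferase under UAS control; luminescence is read after 20 hr of 700 uM copper sulfate induction at ambient temperature.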
* = called active by the depositor; ? = inconclusive; . = not tested or not shown; [ ] = remark or other dose. Calls follow the shape of the dose curve; as a rule, active = well fitted curve in the direction sought with a large enough effect; inconclusive = small, poorly fitted or top-dose-only effect, or another doubt; inactive = no such curve, though single readings can be large; an effect the other way counts as inactive or inconclusive. Potency is read from the fitted curve at half-maximal effect.

SMILES	GLP1R cytotox	GLP-1R agonist	GLP-1R inv ag	Gal4-VP16 FLuc	RORg inh
COc1ccc(CCNC(=O)CCNC(=O)c2ccc(Br)cc2)cc1OC	-0.4%	2.2%	0.0%	-3.0%	37.3%
O=C(C1CCC(Cn2c(=O)[nH]c3ccccc3c2=O)CC1)N1CCN(c2ccccc2)CC1 (configuration not stated)	2.0%	3.1%	-28.9%	-8.3%	18.3%
O=C(Cn1c(=O)n(-c2cccc(Cl)c2)c(=O)c2sc3ccccc3c21)N1CCCC1	-2.0%	0.9%	-9.1%	.	.
C=CCn1c(=S)[nH]c2cc(C(=O)N3CCN(c4ccccc4OC)CC3)ccc2c1=O	-2.3%	-0.6%	-10.4%	.	.
COc1c(C)cccc1C(=O)Nc1ccc(-c2nc3ccccc3s2)c(Cl)c1	6.5%	.	-2.0%	.	.
CC(C)(C(=O)N[C@H](CO)c1ccccc1)C(=O)N[C@H](CO)c1ccccc1	4.8%	2.3%	10.5%	4.9%	2µM*
CC(C)n1cc(/C=C2/NC(=O)N(c3cccc(Cl)c3)C2=O)c2ccccc21	-20.7%	-6.1%	-3.9%	-7.2%	?
COc1ccc(CCC(C)NCCc2ccc(Cl)cc2Cl)cc1 (configuration not stated)	?	-2.1%	10µM*	-11.4%	-30.0%
CCCNC(=S)Nc1ccccc1	0.4%	-4.1%	-0.9%	?	10µM*
N/C(=N\OC(=O)c1cccc2ccccc12)c1ccccn1	3.98µM*	10.2%	?	-16.0%	?
O=C(CCCn1c(=S)[nH]c2ccccc2c1=O)NCCSCc1ccccc1	?	-4.7%	?	-5.1%[10 µM]	12.6µM*
CCCS(=O)(=O)N1CC(=O)N(c2cccc(Cl)c2)C(C)(C(=O)NC2CCCCC2)C1 (configuration not stated)	-0.8%	.	15.1%	.	.
COc1cccc(/C=N/NC(=O)N/N=C/c2cccc(OC)c2O)c1O	-9.3%	19.7%	?	3.6%	-22.8%
CCN(c1ccccc1)S(=O)(=O)c1ccc(C(=O)Nc2nnc(-c3ccco3)o2)cc1	-20.5%	-6.6%	?	-6.5%	0.1µM*
CN(C)c1ccc(/C=N/n2c(-c3cccnc3)n[nH]c2=S)cc1	9.2%	0.4%	14.3%	1.7%	-33.6%
COC(=O)C1=C/C=C\CN(C(c2ccccc2)c2ccccc2)/C=C\1C(=O)OC	0.2%	1.3%	10µM*	.	.
CC(=O)c1ccc(NC(=O)CSc2cn(CC(=O)N3CCCCC3)c3ccccc23)cc1	-2.5%	.	16.8%	.	.
COc1ccc(CCNC(=S)NC(=O)c2ccc(Br)cc2)cc1OC	-7.7%	21.3%	?	?	12.6µM*
CCNC(=S)N/N=C/c1ccc(OCCOc2ccccc2C)cc1	9.4%	1.5%	0.7%	10µM*	4.47µM*
O=C(N/N=C/c1ccc(-c2cccc([N+](=O)[O-])c2)o1)c1cccs1	7.6%	17.3%	27.1%	?	10µM*
CCc1ccc2oc(-c3ccc(OC)cc3)cc(=Nc3cccc(C(=O)O)c3)c2c1	4.5%	-0.6%	?	11.2µM*	?
O=c1c(-c2cc(-c3ccccc3)nc3c2COc2ccccc2-3)coc2ccc(Cl)cc12	2.4%	0.3%	13.8%	.	.
COc1ccc(O)c(/C=N/n2c(-c3ccco3)csc2=Nc2cccnc2)c1	-5.8%	9.7%	?	-26.4%	-19.7%
CCc1nc2ccccc2n1CC1CC1(Cl)Cl (configuration not stated)	-0.4%	6.5%	-18.0%	-1.9%[10 µM]	7.08µM*
CC(C)C(=O)OCC(=O)[C@@]12OC(C3CCCCC3)O[C@@H]1CC1C3CCC4=CC(=O)C=C[C@]4(C)C3[C@@H](O)C[C@@]12C (some centres not stated)	.	-3.0%	.	-0.2%	?
SMILES	GLP1R cytotox	GLP-1R agonist	GLP-1R inv ag	Gal4-VP16 FLuc	RORg inh
Cc1ccc(N(CC(=O)NCCSCc2ccco2)S(=O)(=O)c2ccc(F)cc2)cc1	5.0%	4.0%	?	7.7%	?
Cc1ccc(NC(=S)c2ccncc2)c(C)c1	0.6%	2.6%	21.3%	-6.8%	?
CC(=O)NCC(=O)N[C@H](CCC(=O)O)C(=O)O	.	.	.	-4.3%	-12.2%
CCOC(=O)c1c(C)[nH]c2ccc3c(c12)CN1CCc2cc(OC)ccc2[C@@H]1O3	.	.	.	?	39.9%
COc1ccc(C(=O)c2cn(Cc3ccccc3F)c3ccc(F)cc3c2=O)cc1	1.2%	.	?	.	.
CC1=CC(C)(C)NC(=S)N1c1ccc(Cl)cc1	?	15.1%	?	.	.
CCc1nnc(NC(=O)C2COc3ccccc3O2)s1 (configuration not stated)	0.9%	-28.8%	-6.8%	-6.6%	-31.6%
COc1cc(/C=C/C(=O)c2ccc(O)cc2O)ccc1O	.	.	.	-23.7%	?
COc1ccc(-n2nc3c(c2NC(=O)C(=O)N2CCN(C)CC2)CSC3)cc1	-8.8%	.	14.5%	.	.
COC(=O)[C@]1(Cc2ccccc2)N[C@H](c2ccc(-c3cccc(Cl)c3)c(OC)c2)[C@@H]2C(=O)N(C)C(=O)[C@@H]21	-5.0%	4.1%	3.16µM*	.	.
CCOC(=O)N1CCN(S(=O)(=O)c2ccc(C(=O)NNc3nc4ccc(Cl)cc4s3)cc2)CC1	-27.3%	-5.8%	?	?	7.08µM*
C=CCOC(=O)N[C@H](C[N+](=O)[O-])c1ccccc1	.	.	.	5.6%	10.8%
Cc1cccc(NC(=S)c2nc3ccccc3s2)c1	?	-13.5%	-4.7%	5.01µM*	1.12µM*
Cc1ccc(CN(C(=O)COc2ccccc2Cl)c2ccccn2)o1	5.7%	.	-4.0%	.	.
FC(F)OC(Cl)C(F)(F)F (configuration not stated)	.	-0.6%	.	7.0%	3.2%
Cc1nn(-c2ccccc2)c(C)c1/C=N/n1c(-c2ccc(Cl)cc2)n[nH]c1=S	0.8%	-1.6%	23.6%	8.91µM*	12.6µM*
CC(=O)N(C1CC(C)C(C#N)(C#N)C1(C#N)C#N)N(C)C (configuration not stated)	?	-2.7%	?	-4.1%[10 µM]	7.94µM*
COc1ccc(CCN(Cc2ccccn2)C(=S)Nc2ccccc2Cl)cc1OC	12.8%	15.0%	15.2%	?	10µM*
O=C(N/N=C/c1ccc(Br)s1)c1cccs1	-22.3%	27.2%	-19.8%	5.01µM*	3.16µM*
CC1=C(C)CS(=O)N(c2ccc(S(N)(=O)=O)cc2)C1 (configuration not stated)	?	-4.8%	-20.5%	4.47µM*	3.55µM*
C/C=C/c1ccc(OCCCNCC(C)O)c(OC)c1 (configuration not stated)	-11.6%	0.5%	5.62µM*	0.0%	-5.1%
O=C(/C=C/c1ccc(O)c(O)c1)c1ccccc1O	?	12.3%	16.4%	?	-21.0%
Cc1ccc(NC(=O)c2ccc(Cl)c(NC(=O)c3cccs3)c2)cc1	-17.2%	17.4%	10µM*	?	33.5%
O=C(CCN1C(=O)C2C3C=CC(C4CC34)C2C1=O)Oc1cccc2cccnc12 (configuration not stated)	?	0.2%	?	7.94µM*	2µM*
O=C(O)c1cc(Cl)cc(Cl)c1	.	.	.	-2.2%	-2.1%
Fc1ccc(-c2n[nH]c(=S)n2/N=C/c2c[nH]c3ccccc23)cc1	-27.4%	14.5%	5.8%	-0.3%	?
